{"source": "the supplement of paper PMC11001985", "data": [{"compound": "C#CCNC(=O)CCSSCCC(=O)NCCc1ccc(C=O)c(C=O)c1", "experiment": "lysine labeling ratio R10:1 (500 µM / 50 µM probe), SILAC-ABPP in living cells; higher = lower intrinsic lysine reactivity toward the probe, active = 2 or less", "conditions": "HeLa; probe concentrations 500 vs 50 µM", "summary_of_the_method": "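With forward and reverse label swaps, light and heavy SILAC HeLa cells, alive and in PBS at room temperature, were exposed to either 500 µM or 50 µM of an alkyne-tagged lysine probe bearing a disulfide link. After mixing, lysates were clicked to biotin-azide, cut with trypsin, pulled down on neutravidin, freed with DTT, alkylated and analysed on a TIMS-TOF Pro by LC-MS/MS. The per-lysine value R is the median over forward and reverse replicates of the filtered median high-probe/low-probe MS1 peptide ratio. It is capped at 20.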", "values": [{"target": "TFPI (lysine site: K102) (UniProt P10646)", "lysine labeling ratio R10:1": "7.9 (inactive)"}, {"target": "UniProt P05787 (lysine site: K472)", "lysine labeling ratio R10:1": "2.67 (inactive)"}, {"target": "FLOT1 (lysine site: K184) (UniProt O75955)", "lysine labeling ratio R10:1": "1.83 (active)"}, {"target": "PPIA (lysine site: K155) (UniProt P62937)", "sequence (P62937 whole entry, looked up)": "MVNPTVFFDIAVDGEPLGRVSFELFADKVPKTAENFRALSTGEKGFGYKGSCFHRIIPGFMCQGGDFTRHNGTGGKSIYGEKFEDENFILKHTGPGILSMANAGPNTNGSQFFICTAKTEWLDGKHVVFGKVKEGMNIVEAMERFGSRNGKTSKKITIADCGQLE", "lysine labeling ratio R10:1": "2.47 (inactive)"}, {"target": "MCAM (lysine site: K398) (UniProt P43121)", "lysine labeling ratio R10:1": "5.61 (inactive)"}, {"target": "PSMA3 (lysine site: K65) (UniProt P25788)", "sequence (P25788 whole entry)": "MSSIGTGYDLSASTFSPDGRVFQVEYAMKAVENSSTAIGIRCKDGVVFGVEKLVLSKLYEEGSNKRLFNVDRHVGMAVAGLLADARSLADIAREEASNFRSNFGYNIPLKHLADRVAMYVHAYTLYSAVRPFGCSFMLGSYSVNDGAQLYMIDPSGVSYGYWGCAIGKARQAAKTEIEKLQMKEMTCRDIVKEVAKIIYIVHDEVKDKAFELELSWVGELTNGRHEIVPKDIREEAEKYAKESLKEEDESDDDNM", "lysine labeling ratio R10:1": "1.97 (active)"}, {"target": "KTN1 (lysine site: K1240) (UniProt Q86UP2)", "lysine labeling ratio R10:1": "5.6 (inactive)"}, {"target": "MYH9 (lysine site: K202) (UniProt P35579)", "lysine labeling ratio R10:1": "1.58 (active)"}, {"target": "L1CAM (lysine site: K222) (UniProt P32004)", "lysine labeling ratio R10:1": "9.33 (inactive)"}, {"target": "MET (lysine site: K595) (UniProt P08581)", "lysine labeling ratio R10:1": "1.67 (active)"}, {"target": "PRDX1 (lysine site: K93) (UniProt Q06830)", "sequence (Q06830 whole entry)": "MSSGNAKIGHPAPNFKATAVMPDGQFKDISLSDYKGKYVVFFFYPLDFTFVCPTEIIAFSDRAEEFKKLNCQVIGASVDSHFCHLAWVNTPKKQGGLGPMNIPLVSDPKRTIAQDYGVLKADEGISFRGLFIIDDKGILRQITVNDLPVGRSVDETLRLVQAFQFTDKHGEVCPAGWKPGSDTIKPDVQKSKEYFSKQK", "lysine labeling ratio R10:1": "4.52 (inactive)"}, {"target": "CD9 (lysine site: K133) (UniProt P21926)", "lysine labeling ratio R10:1": "5.95 (inactive)"}, {"target": "UniProt Q15149 (lysine site: K2129)", "lysine labeling ratio R10:1": "3.49 (inactive)"}, {"target": "EEF1G (lysine site: K241) (UniProt P26641)", "lysine labeling ratio R10:1": "1.4 (active)"}, {"target": "UniProt P62987 (lysine site: K93)", "lysine labeling ratio R10:1": "5.44 (inactive)"}, {"target": "ITGA5 (lysine site: K588) (UniProt P08648)", "lysine labeling ratio R10:1": "1.72 (active)"}, {"target": "YBX1 (lysine site: K170) (UniProt P67809)", "sequence (P67809 whole entry)": "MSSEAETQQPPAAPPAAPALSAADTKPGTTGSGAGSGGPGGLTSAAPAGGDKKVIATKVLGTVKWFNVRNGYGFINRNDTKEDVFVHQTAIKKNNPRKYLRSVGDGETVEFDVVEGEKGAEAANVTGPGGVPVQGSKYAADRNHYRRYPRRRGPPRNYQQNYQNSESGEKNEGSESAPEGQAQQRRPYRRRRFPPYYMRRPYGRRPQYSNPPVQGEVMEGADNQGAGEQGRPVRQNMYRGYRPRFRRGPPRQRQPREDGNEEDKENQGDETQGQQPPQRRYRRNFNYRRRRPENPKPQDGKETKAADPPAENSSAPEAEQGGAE", "lysine labeling ratio R10:1": "9.44 (inactive)"}, {"target": "KRT18 (lysine site: K247) (UniProt P05783)", "lysine labeling ratio R10:1": "7.86 (inactive)"}, {"target": "UniProt O60245 (lysine site: K875)", "sequence (O60245 whole entry)": "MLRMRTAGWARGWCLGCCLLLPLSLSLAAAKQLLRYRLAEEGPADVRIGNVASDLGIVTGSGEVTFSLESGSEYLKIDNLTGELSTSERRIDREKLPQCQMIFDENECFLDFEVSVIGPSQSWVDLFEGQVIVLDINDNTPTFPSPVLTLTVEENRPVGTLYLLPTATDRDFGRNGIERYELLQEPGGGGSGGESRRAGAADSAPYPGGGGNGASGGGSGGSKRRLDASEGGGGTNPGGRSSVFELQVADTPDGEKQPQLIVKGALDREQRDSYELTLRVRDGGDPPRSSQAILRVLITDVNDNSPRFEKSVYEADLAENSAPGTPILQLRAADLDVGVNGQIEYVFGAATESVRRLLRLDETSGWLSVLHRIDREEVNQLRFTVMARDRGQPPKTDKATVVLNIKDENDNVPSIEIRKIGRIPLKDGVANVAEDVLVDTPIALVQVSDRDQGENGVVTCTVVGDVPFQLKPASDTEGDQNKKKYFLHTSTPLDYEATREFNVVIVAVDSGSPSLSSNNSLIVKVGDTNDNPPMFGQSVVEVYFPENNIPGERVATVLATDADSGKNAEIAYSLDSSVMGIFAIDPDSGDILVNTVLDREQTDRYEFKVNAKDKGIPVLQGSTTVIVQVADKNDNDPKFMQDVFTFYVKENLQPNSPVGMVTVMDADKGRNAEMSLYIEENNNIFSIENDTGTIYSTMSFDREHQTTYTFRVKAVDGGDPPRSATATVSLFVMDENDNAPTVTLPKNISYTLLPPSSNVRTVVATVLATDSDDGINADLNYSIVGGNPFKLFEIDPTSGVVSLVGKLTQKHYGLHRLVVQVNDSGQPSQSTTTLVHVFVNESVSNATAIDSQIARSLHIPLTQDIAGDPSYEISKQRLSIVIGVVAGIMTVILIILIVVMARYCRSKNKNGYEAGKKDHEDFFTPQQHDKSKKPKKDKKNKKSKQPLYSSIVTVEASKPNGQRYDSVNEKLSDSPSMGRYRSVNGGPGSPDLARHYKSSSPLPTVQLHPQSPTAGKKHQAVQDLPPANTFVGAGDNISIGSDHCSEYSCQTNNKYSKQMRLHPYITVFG", "lysine labeling ratio R10:1": "1.6 (active)"}, {"target": "FLNA (lysine site: K2133) (UniProt P21333)", "sequence (P21333 whole entry)": "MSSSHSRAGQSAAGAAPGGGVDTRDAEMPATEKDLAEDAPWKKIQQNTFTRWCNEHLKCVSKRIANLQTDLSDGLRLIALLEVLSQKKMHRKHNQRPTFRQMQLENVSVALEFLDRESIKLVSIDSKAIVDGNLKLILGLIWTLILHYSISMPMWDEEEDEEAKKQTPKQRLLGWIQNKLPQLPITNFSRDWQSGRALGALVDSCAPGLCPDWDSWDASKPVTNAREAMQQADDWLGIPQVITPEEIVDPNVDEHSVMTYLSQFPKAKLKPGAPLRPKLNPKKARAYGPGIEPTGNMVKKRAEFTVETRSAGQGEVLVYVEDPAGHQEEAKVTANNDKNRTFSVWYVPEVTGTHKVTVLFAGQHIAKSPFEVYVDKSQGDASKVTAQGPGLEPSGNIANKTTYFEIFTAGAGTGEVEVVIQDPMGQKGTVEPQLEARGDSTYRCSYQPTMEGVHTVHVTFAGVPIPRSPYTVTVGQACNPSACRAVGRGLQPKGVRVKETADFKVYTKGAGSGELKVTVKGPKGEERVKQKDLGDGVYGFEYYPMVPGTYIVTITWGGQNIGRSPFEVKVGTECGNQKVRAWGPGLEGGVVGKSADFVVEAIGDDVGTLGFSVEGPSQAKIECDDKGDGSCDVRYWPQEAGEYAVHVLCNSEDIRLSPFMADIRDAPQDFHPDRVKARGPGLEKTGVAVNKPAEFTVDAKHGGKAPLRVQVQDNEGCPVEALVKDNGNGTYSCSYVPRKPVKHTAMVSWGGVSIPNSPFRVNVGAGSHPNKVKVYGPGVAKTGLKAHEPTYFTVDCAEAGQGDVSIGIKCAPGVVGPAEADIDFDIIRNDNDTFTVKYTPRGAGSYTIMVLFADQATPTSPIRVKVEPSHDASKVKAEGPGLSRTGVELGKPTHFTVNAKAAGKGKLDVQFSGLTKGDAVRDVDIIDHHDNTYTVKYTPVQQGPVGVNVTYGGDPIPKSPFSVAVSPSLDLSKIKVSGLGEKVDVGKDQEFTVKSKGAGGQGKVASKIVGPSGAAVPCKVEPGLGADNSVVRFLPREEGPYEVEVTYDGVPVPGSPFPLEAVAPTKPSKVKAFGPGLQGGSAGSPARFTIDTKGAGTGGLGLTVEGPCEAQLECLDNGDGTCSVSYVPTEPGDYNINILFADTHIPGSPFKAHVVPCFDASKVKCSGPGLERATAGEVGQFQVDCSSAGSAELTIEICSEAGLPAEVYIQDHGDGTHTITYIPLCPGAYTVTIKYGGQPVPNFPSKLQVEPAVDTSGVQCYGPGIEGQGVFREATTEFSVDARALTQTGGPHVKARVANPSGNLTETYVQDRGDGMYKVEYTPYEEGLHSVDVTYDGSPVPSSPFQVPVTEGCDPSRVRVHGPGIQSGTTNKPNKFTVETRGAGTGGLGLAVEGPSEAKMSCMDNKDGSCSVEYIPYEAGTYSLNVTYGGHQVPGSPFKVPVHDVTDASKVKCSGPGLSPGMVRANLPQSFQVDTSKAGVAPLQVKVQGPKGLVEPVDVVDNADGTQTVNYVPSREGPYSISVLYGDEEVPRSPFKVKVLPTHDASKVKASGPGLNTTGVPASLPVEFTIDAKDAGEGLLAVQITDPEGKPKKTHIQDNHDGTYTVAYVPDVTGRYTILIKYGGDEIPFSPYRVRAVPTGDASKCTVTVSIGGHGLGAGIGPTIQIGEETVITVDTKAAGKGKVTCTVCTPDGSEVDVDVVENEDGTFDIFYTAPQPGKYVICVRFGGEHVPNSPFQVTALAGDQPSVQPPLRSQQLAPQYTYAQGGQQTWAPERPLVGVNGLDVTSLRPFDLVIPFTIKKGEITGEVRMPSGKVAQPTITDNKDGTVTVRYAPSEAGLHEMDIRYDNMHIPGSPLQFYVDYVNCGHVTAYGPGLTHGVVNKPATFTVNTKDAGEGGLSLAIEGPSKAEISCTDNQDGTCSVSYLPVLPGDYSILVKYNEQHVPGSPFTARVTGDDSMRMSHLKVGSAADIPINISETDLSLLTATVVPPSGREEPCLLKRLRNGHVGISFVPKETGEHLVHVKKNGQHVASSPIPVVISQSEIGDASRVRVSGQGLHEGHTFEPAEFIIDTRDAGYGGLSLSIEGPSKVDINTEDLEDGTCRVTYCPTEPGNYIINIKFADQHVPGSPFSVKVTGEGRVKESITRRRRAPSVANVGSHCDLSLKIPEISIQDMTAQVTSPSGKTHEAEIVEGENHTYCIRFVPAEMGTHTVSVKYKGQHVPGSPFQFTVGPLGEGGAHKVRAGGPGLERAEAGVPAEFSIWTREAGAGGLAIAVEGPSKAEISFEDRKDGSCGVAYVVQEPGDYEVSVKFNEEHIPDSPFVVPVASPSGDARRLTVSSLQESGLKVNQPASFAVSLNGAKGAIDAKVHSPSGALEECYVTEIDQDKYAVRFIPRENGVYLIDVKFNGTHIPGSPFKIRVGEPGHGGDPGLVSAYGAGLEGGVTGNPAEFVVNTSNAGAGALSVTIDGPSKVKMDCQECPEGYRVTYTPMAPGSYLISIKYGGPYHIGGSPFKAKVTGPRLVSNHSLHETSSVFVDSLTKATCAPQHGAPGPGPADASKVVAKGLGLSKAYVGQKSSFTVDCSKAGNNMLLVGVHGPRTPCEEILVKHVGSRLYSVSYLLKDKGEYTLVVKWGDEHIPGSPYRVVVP", "lysine labeling ratio R10:1": "2.27 (inactive)"}, {"target": "Q95604 (lysine site: K210) (UniProt P10321)", "sequence (P10321 whole entry, one chain of several)": "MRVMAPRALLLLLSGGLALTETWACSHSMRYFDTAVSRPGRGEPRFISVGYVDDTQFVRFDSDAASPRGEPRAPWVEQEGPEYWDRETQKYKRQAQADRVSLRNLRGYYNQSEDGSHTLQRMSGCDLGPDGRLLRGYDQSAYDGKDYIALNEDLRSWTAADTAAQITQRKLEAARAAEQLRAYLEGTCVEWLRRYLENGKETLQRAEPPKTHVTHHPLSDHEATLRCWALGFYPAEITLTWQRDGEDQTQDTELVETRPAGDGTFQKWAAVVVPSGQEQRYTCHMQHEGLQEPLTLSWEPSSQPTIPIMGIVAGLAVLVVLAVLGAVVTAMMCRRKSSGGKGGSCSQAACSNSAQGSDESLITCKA", "lysine labeling ratio R10:1": "6.33 (inactive)"}, {"target": "UniProt O15354 (lysine site: K405)", "lysine labeling ratio R10:1": "1.9 (active)"}, {"target": "XRCC5 (lysine site: K648) (UniProt P13010)", "lysine labeling ratio R10:1": "1.9 (active)"}]}]}
